Our source for the inhibition values is PubChem BioAssay AID1376 (SRMLSC, 2008).

Hit rate of the full screen: of about 220,000 compounds, about 530 (0.24%) were called active. The sample holds actives, similar compounds and a random draw of the others, so the mix is not that of the screen. Rule as the data show it: active = inhibition above about 13%; inconclusive = no clear call, values can overlap the other calls; inactive = below that. Entries with a potency or affinity are not part of this list.

The target of this test is Bifunctional protein GlmU (Mycobacterium tuberculosis (strain ATCC 25618 / H37Rv)) (UniProt P9WMN3). Nature of the test: inhibition of mycobacterial GlmU enzyme – biochemical, glucosamine-1-phosphate acetyltransferase (AID 1376).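 Also: 0% = complete reaction with vehicle and 100% = reaction without substrate.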 Particulars: M. tuberculosis GlmU acetyltransferase enzyme assay; active compounds read high;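 tested at 30 µM in the primary screen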.
Sequence of Bifunctional protein GlmU (Mycobacterium tuberculosis (strain ATCC 25618 / H37Rv)) (P9WMN3 whole entry, looked up): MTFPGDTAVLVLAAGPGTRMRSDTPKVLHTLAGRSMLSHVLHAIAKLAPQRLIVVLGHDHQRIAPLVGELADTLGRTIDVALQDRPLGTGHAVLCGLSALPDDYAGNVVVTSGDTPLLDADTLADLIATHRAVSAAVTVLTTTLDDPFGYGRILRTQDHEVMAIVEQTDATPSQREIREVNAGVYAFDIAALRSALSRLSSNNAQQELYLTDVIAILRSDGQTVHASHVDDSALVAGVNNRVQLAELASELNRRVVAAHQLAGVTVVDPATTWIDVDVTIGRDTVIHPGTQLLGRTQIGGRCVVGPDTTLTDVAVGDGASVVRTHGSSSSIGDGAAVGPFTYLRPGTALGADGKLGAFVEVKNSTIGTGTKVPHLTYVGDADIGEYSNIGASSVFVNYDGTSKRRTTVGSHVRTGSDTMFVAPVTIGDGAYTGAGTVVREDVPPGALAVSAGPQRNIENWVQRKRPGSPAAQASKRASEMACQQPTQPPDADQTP
For the compound `Cc1csc(NC(=O)c2sc3nc(-c4cccs4)ccc3c2N)n1`, the inhibition (commonly the drop in the measured response relative to a control, in per cent) is 0.71% (inactive).

With `CCOc1ccc(/C=C(/NC(=O)c2ccc(Cl)cc2)C(=O)O)cc1OCC`, the inhibition was -0.87% (inactive).

For `COc1ccc(Sc2ccc(/C=C3\C(=O)NN(c4ccccc4)C3=O)o2)cc1`, the inhibition is 7.34% (inactive).

`O=c1c(C(c2c(O)nc3n(c2=O)CCS3)c2cccc3ccccc23)c(O)nc2n1CCS2`: the inhibition is 15.3% (active). `Cc1ccccc1Nc1nc(N)nc(COC(=O)c2cccn2C)n1`: the inhibition is 2.68% (inactive). In the case of `CN(C(=O)CCc1nnc(Cc2ccc(-c3ccccc3)cc2)o1)C1CCOCC1`, the inhibition was 2.22% (inactive).

`CCN(CC)S(=O)(=O)c1cc(NC(=O)Cc2n[nH]c(=O)c3ccccc23)ccc1C`: the inhibition was 7.13% (inactive).

`Cc1nnc(SCC(=O)Nc2cc(-c3cc(C)c(C)cc3C)nn2-c2ccccc2)s1`: the inhibition is -5.02% (inactive).

For `COc1ccc2ccccc2c1C1CC(=O)N2CN(C3CCCCC3)CSC2=C1C#N` (stereo unspecified), the inhibition is 7.17% (inactive).

Turning to `O=C(NC(=S)Nc1cc(S(=O)(=O)N2CCOCC2)ccc1N1CCOCC1)c1ccco1`, the inhibition was 1.22% (inactive). In the case of `COc1ccccc1NC1=C(Cl)C(=O)N(c2ccccc2)C1=O`, the inhibition was 1.83% (inactive). Next, `COc1ccc2cc(-c3[nH]ncc3CN3CCCCO3)ccc2c1`: -2.52% (inactive). Next, `O=C1CCN(c2ncccc2[N+](=O)[O-])CC1`: -2.93% (inactive); `CC(=O)c1ccc(S(=O)(=O)N2CCN(C(=O)/C=C/c3ccc4ccccc4n3)CC2)cc1`: 14.1% (active).

Regarding `COc1ccc(CS(=O)/C(Cl)=C(/Cl)C(=O)Nc2ccc(OC)nc2)cc1` (stereo unspecified), the inhibition was 14.6% (active). Consider `Cc1ccc(C2=CC(C)(c3ccc(C)cc3)Nc3nc(C(F)(F)F)nn32)cc1` (stereo unspecified), for which the inhibition is -1.89% (inactive).

As to `O=C1NC(=Nc2ccc(O)cc2)S/C1=C\C=C\c1ccco1`, the inhibition was 3.62% (inactive). `COc1cc(/C=C2/SC(=Nc3ccc(O)cc3)NC2=O)ccc1O`: the inhibition was 35.3% (inactive). `Cn1c(SCC(=O)N2CCOCC2)nnc1-c1ccc2ncccc2c1`: the inhibition was 13.7% (active). Next, `COc1ccc(/C=C/C(=O)NNc2cc(=O)n(C)c(=O)n2C)cc1OC`: 3.78% (inactive). For the compound `CC(=O)N1CCCSC1=Nc1ccccc1`, the inhibition was 1.84% (inactive).

In the case of `CCN1CCN(C(=O)C23CCC(C)(C(=O)C2Br)C3(C)C)CC1` (stereo unspecified), the inhibition is 5.77% (inactive). Take `CN/N=C(\Cc1nc2ccccc2[nH]1)c1ccc([N+](=O)[O-])cc1`: the inhibition was 2.32% (inactive). Next, `Cn1c(=N)n(CC(=O)c2ccccc2)c2ccccc21`: 3.23% (inactive); `Nc1c(C(=O)NC2CC2)sc2nc3c(c(-c4ccco4)c12)CC/C3=C/c1ccco1`: 16.9% (active); `CCOc1c(C#N)c(C#N)c2nc(C)cc(C)n12`: -3.28% (inactive).

On to `O=C1C(Cl)=C(Nc2ccccc2O)C(=O)N1c1ccccc1`, for which the inhibition is 42.6% (active). Next, `CCN(CC)C(=O)CSc1nc2ccccc2c(=O)n1CC`: -0.44% (inactive); `CCCNC(=O)Nc1ccsc1C(=O)OC`: -1.89% (inactive). For `CN(C(=O)COC(=O)c1n[nH]c2ccccc12)c1ccccc1`, the inhibition is -0.77% (inactive). As for `CNS(=O)(=O)c1c(C)cc(C)c(N(C)S(=O)(=O)c2ccccc2)c1C`, the inhibition was 4.09% (inactive). Take `Cc1ccc(NC(=O)COC(=O)Cn2cnc3ccccc32)c([N+](=O)[O-])c1`: the inhibition is -0.59% (inactive). Next, `COc1ccc(C2C=C(c3ccc(Br)s3)Nc3ncnn32)cc1OC` (stereo unspecified): 14.2% (active). Consider `CCc1nnc(NC(=O)CSc2nc(-c3ccccc3)nc3ccccc23)s1`, for which the inhibition is -1.88% (inactive). Next, `Cc1nc2cccc(C(=O)NCc3ccccc3)c2o1`: -4.24% (inactive). Next, `CC/C(=N/NS(=O)(=O)c1ccc(Cl)cc1)c1ccc(O)cc1`: 2.54% (inactive). Next, `Cc1c(N=Nc2c(-c3ccc([N+](=O)[O-])cc3)[nH]n(C(N)=S)c2=O)cccc1[N+](=O)[O-]`: 14.5% (active). Consider `Cc1cccc2cc(/C=N/NC(=O)[C@H]3C[C@@H]3c3ccccc3)c(Cl)nc12`, for which the inhibition is -1.46% (inactive).

Regarding `CC(Cc1ccsc1)NC(=O)CCc1nnc(COc2ccccc2)o1` (stereo unspecified), the inhibition is -0.64% (inactive). Next, `Cc1ccc(-n2nc3c(c2NC(=O)c2c(-c4ccccc4Cl)noc2C)CSC3)cc1`: 4.33% (inactive); `CC1(C)OC(=O)C(=Cc2ccc(-c3ccc(Cl)c(C(=O)O)c3)o2)C(=O)O1`: 6.43% (inactive); `O=C1CCC/C(=N\NC(=O)c2ccc(CSc3cccc4cccnc34)cc2)C1`: 4.6% (inactive). Next, `CCn1c(CSc2nc3ccccc3s2)nnc1SCC(=O)c1ccc(O)cc1O`: 13% (active). Next, `CC(Sc1ncc(C(F)(F)F)cc1Cl)C(=O)NC(N)=O` (stereo unspecified): -5.25% (inactive). With `CCN(CC)CCC/C(=N\O)C(O)(c1ccccc1)c1ccccc1`, the inhibition was -1.2% (inactive). For `COc1ccc(CN2C(=O)/C(=C/c3ccc(-c4ccc(Cl)c(C(=O)O)c4)o3)SC2=S)cc1`, the inhibition is 9.33% (inactive).

As to `Cn1nnc(CC[N+](C)(C)C)n1`, the inhibition is -0.54% (inactive).

As for `N#C/C(=C/c1cccn1-c1cccc(C(=O)O)c1)c1ccc(Cl)cc1`, the inhibition was 7.87% (inactive). Next, `Cn1nc(-c2ccccc2)c(CN2CCN(c3ncccn3)CC2)c1Cl`: -1.97% (inactive); `Cc1nn(Cc2ccc(Cl)cc2)c(=O)n1N(C)c1ncc(C(F)(F)F)cc1Cl`: -1.59% (inactive). Next, `Cc1cccc(-n2nc3c(c2NC(=O)CCC2CCCCC2)CS(=O)C3)c1C` (stereo unspecified): 19.3% (active); `Cc1cc(NC(=O)Cc2ccccc2)c2ccccc2n1`: -0.11% (inactive); `Cc1[nH]c(=O)[nH]c(=O)c1/C=N/NC(=O)[C@@H](NC(=O)OC(C)(C)C)C(C)C`: -0.37% (inactive).

Turning to `CCOC(=O)C1Nc2ccc(OC(F)(F)F)cc2C2C=CCC12` (stereo unspecified), the inhibition is 1.1% (inactive). On to `CC1CCN(c2nncc3ccccc23)CC1`, for which the inhibition was 31.2% (active).

Turning to `CSc1cccc(NC(=O)CN(Cc2ccc(Cl)cc2)S(C)(=O)=O)c1`, the inhibition is -1.38% (inactive). Take `Cc1ccc2nc3c(nc2c1C)C(O)=C3O`: the inhibition is 2.69% (inactive).

On to `NC(=O)C1(N2CCCCC2)CCN(C(=S)Nc2cc(F)cc(F)c2)CC1`, for which the inhibition was 3.46% (inactive). Consider `CN(c1ccccc1)S(=O)(=O)c1ccc(NC(=S)Nc2ccccc2)cc1`, for which the inhibition was 18.1% (active). On to `Nc1n[nH]c(C2CCCCC2)n1`, for which the inhibition is -2.96% (inactive). Next, `O=C(c1cccs1)N1CCN(c2ncccn2)CC1`: -2.05% (inactive). Turning to `CC1CCN(c2nnc(-c3ccccc3)c3ccccc23)CC1`, the inhibition was 0.97% (inactive). Next, `O=C1c2ccccc2S(=O)(=O)c2cc(C(=O)N3CCN(c4ccccc4)CC3)ccc21`: -0.95% (inactive); `Cc1cc(N2CCN(Cc3nc(-c4ccc(F)cc4)oc3C)CC2)cc(C)n1`: -0.06% (inactive); `Cc1cc(C)n(CCc2nc(-c3ccc(C(C)(C)C)cc3)cs2)n1`: -7.47% (inactive). As to `CCOC(=O)/C(C#N)=C/Nc1cc(C(=O)OCC)cc2c(OC)c(OC)ccc12`, the inhibition is 26.4% (active). `COc1ccc(-c2c3c(=O)n(C)c(=O)n(C)c3cn2-c2cccc(OC)c2)cc1`: the inhibition was 14% (active). Consider `O=C(COC(=O)c1c[nH]c(=O)[nH]c1=O)Nc1ccccc1`, for which the inhibition is -4.87% (inactive).

With `CCNC(=O)Oc1ccc[nH]c1=O`, the inhibition is 6.02% (inactive). On to `O=C1NC(Cc2c[nH]c3ccccc23)C(=O)N1Cc1ccc(CN2C(=O)NC(Cc3c[nH]c4ccccc34)C2=O)cc1` (stereo unspecified), for which the inhibition is 3.5% (inactive). As to `O=C(c1ccccc1)c1ccccc1C(=O)N1CCN(C(=O)c2ccccc2)CC1`, the inhibition is -3.19% (inactive).

As to `C=CCc1cc(/C=C/c2nc(O)c([N+](=O)[O-])c(=O)[nH]2)cc(OC)c1O`, the inhibition is 14.5% (active).

With `CCCN(Cc1cc2ccccc2[nH]c1=O)C(=O)c1cccc([N+](=O)[O-])c1`, the inhibition was -2.01% (inactive). Turning to `CCOc1ccc(C(=O)NCC(=O)OCC(=O)Nc2ccc(C)c(S(=O)(=O)N(C)C)c2)cc1`, the inhibition is -3.11% (inactive). Next, `CC1=C(C/C(C)=C/c2ccccc2)/C(=C/CO)[C@@H]2OC(=O)O[C@]2(C)C12CC2`: 3.53% (inactive); `CCOc1cccc(NC(=O)/C(C#N)=C\c2cccnc2)c1`: -1.75% (inactive).

On to `Cc1cccc(CSc2nnc(-c3ccccn3)n2N)c1`, for which the inhibition is 1.5% (inactive). Turning to `N#C/C(=C\c1ccc([N+](=O)[O-])cc1)c1ccccn1`, the inhibition was 3.91% (inactive). On to `COc1ccc(OC)c(-c2c3cc(O)c(=O)cc-3oc3cc(O)c(O)cc23)c1`, for which the inhibition was 14.7% (active). Next, `CCC(C)(C(=O)NC1CCCCC1)N(C(=O)c1ccccn1)c1ccccc1` (stereo unspecified): 2.61% (inactive); `O=C(c1ccccc1F)N1CCCC(C(=O)N2CCN(c3ccccc3)CC2)C1` (stereo unspecified): 4.78% (inactive); `CCCOC(=O)C1C2C=CC(C3CC23)C1C(=O)OCC(=O)c1ccccc1` (stereo unspecified): 2.44% (inactive). Next, `Cc1cccc(N2CCN(C(=O)N3CCOCC3)CC2)c1C`: 13.8% (active). Next, `O=C(NCCC1CC1(Cl)Cl)Nc1ccccc1` (stereo unspecified): 2.82% (inactive); `COc1ccc(C(=O)NC(=S)NC(C)C)cc1Br`: 4.89% (inactive); `CCOc1ccc2c(c1)C(=O)c1cc(OCC(=O)O)ccc1-2`: -3.72% (inactive).

For the compound `O=C(CNC(=O)c1ccc2c(c1)OCCO2)N/N=C/c1ccco1`, the inhibition is -1.55% (inactive). As to `O=C1CN=C(c2ccc(F)cc2)c2oc3ccccc3c2N1`, the inhibition is 0.53% (inactive).

As for `COc1ccc(-c2ccc(-c3noc(-c4ccccc4)n3)c(OC)n2)cc1`, the inhibition was 6.47% (inactive).

In the case of `CN(C)c1nc(N/N=C\c2ccc(Cl)c([N+](=O)[O-])c2)nc(Nc2ccc(F)cc2)n1`, the inhibition is 3.5% (inactive). Next, `O=C(c1cc(-c2ccc(Cl)cc2)on1)N1CCOCC1`: 3.17% (inactive); `Cc1cc(C(=O)Nc2ccc(C)c(S(=O)(=O)N3CCOCC3)c2)c(C)o1`: -1.51% (inactive).

As to `CCOc1cc(/C=C2/C(=O)ON=C2C)ccc1OCc1ccccc1F`, the inhibition is -0.49% (inactive). `CC(C)(C)C1CCC2(CC1)CC(=O)c1ccccc1O2` (stereo unspecified): the inhibition was 0.53% (inactive). Next, `Cc1cccc(Cn2c(N3CCc4ccccc4C3)nc3c2c(=O)[nH]c(=O)n3C)c1`: 2.16% (inactive); `O=C(/C=C/c1ccco1)Nc1cccc(C(=O)Nc2ccccc2C(=O)O)c1`: 14.7% (active).
